Data taken from ChEMBL document CHEMBL3988442, “University of Dundee, Small-Polar-MMV Screening Library” (2021).
In all, about 48,000 compounds went through this assay and about 13,000 (27%) showed an effect of 50% or more. The list shows a part of the results.

Each molecule was assayed on Wolbachia pipientis (assay: Anti-Wolbachia Cell-Based Screen). Details: 5 µM.
Type: functional
Parameters: scale not given: in the data most compounds retested in dose-response had high values

Row | Compound | Percent Effect
1 | O=C1CCC2(CCN(c3ncc(F)cn3)CC2)N1CCN1CCCC1 | 20.59%
2 | N#Cc1cccc(N2CCC(CO)(CCCc3ccccc3)CC2)n1 | -12.61%
3 | COc1ccccc1Oc1ncccc1CNC(=O)C1(C)CCCNC1 (centres undefined) | 21.66%
4 | COCCCN1C(=O)CC[C@H]2CN(Cc3ncc[nH]3)CC[C@H]21 | -5.769%
5 | CC(C)(C)N1CC(C(=O)N2CCN(CCn3cccc3)CC2)CC1=O (centres undefined) | -2.783%
6 | COc1ccc(Cl)cc1CS(=O)(=O)CC(=O)NC(C)CCC(C)C (centres undefined) | 2.702%
7 | CCCN1CCCC2(CCN(c3nccc(OC)n3)C2)C1=O (centres undefined) | 1.241%
8 | CS(=O)(=O)CCNCc1ccc(OCc2ccncc2)cc1 | 4.954%
9 | Cc1cc(C)cc(C(=O)NCCCC2(C3OCCO3)CCOCC2)c1 | 11.75%
10 | O=C(O)CSc1nnc(-c2ccco2)n1-c1ccccc1C(F)(F)F | -16%
11 | CCn1ncc2c1NC(=O)CC2c1cnc(-c2ccccn2)nc1 (centres undefined) | -2.059%
12 | O=C(NC[C@H]1OC[C@@H](NC2COC2)[C@@H]1O)C1CCCC1 | -18.2%
13 | CC(Nc1cccc(CN2CCOC2=O)c1)C(=O)NC(N)=O (centres undefined) | 6.904%
14 | CN(C)CCCn1ccnc1C1CCN(C(=O)Cc2cccnc2)CC1 | -18.68%
15 | CC(C)c1cccc(-n2cc(O)c(C(=O)O)n2)c1 | 39.26%
16 | N#Cc1ccc(N2CCCN(CC(N)=O)CC2)cc1 | -2.311%
17 | O=C(CCCNc1ncccn1)N1CCCC(n2cccn2)C1 (centres undefined) | 2.216%
18 | NC(=O)c1cnc(NC(=O)CCc2ccco2)c(Cl)c1 | -8.08%
19 | Cc1cccc(C(=O)N2CCn3cc(CNC(=O)CC4CC4)nc3C2)n1 | 2.995%
20 | O=C1CCc2cc(OCCN3CCc4cncnc4C3)ccc2N1 | 28.97%
21 | COCCc1noc(CN2CCCC2Cn2cc(C)cn2)n1 (centres undefined) | 0.3604%
22 | Cc1cccc(CC(=O)Nc2cccnc2N2CCC(CO)CC2)c1 | -12.05%
23 | O=C(c1cn(-c2cc(N3CCSCC3)ncn2)cn1)N1CCOCC1 | 2.163%
24 | COCCC(=O)N1Cc2nc3c(C)c(-c4cccs4)nn3c(O)c2C1 | 108.4%
25 | CCn1cc(-c2c(C)c(C3CCOC(C)(C)C3)nc(N)c2C#N)cn1 (centres undefined) | 115.2%

Row | Compound | Percent Effect
26 | c1ccc(Cn2cccn2)c(CN2CCC3(CCCNC3)C2)c1 (centres undefined) | -20.95%
27 | COc1cc(CNc2cnn(CC(F)F)c2)ccc1O | 77.84%
28 | CC(=O)OCC1CCCCN1C(=O)c1ccc(Cn2ccnc2)o1 (centres undefined) | 0.6554%
29 | CCN(C)c1ncnc2c1CCN(C(=O)c1ccc(C)o1)CC2 | 16.8%
30 | CCNc1ncc(C(=O)N(C)Cc2nc3cc(Cl)ccc3[nH]2)cn1 | 4.323%
31 | COC(=O)CN(C(=O)c1ccc(Cl)o1)c1cccc(F)c1 | -9.604%
32 | CC(=O)N1CCCC(Cc2cnc(-c3c(C)nn(C)c3C)cn2)C1 (centres undefined) | 146.7%
33 | CN(C)c1ccc(C(=O)N2CCN(Cc3cscn3)CC2)cn1 | 116%
34 | c1ccc2sc(N3CCN(c4ncnc5c4CCC5)CC3)nc2c1 | -7.695%
35 | Cl.N[C@@H](Cc1ccccc1)c1nnc(S(=O)(=O)Cc2cccc(Cl)c2)o1 | 90.15%
36 | CC(=O)Nc1nc(CN2CCn3c(nnc3C(C)C)C2)cs1 | 134.2%
37 | Cc1ccc(C(=O)NCC(C)Cn2ccnc2C)c(=O)[nH]1 (centres undefined) | -21.01%
38 | O=C(c1nnn(-c2ccc(F)cc2)n1)N1CCC(O)CC1 | 1.522%
39 | COc1ccc(Br)cc1SCCC(N)=O | 101.3%
40 | CCNC(=O)c1ccnc(CC2COc3c(cccc3OC)C2)c1 (centres undefined) | 109.1%
41 | Cc1nc(CCCNC(=O)c2coc(CN3CCOCC3)c2)sc1C | -5.742%
42 | CC(C)Cc1noc(CN2CCN(c3nccs3)CC2)n1 | -10.34%
43 | CC(C)NC(=O)[C@H]1C[C@@H]2[C@@H](C1)OCCN2Cc1nccs1.O=C(O)C(F)(F)F | 0.8743%
44 | O=S(=O)(NCCSc1nncn1C1CC1)c1ccccc1 | 13.46%
45 | CCS(=O)(=O)c1ccc(N2CCC(NC(=O)C(C)SC)CC2)cc1 (centres undefined) | 6.219%
46 | CNc1nc2c(c(C(=O)N3CCCC3)n1)CN(C(=O)c1cccs1)CC2 | 93.6%
47 | Cc1cccc(SC2CCN(C(=O)CCCn3cnnn3)CC2)c1 | 97.25%
48 | Cc1ncc(CN(C)CC2CCCN2c2cccnn2)s1 (centres undefined) | 0.5019%
49 | COc1cccc(OCC2CCCN(C(=O)c3ncc(F)cc3F)C2)c1 (centres undefined) | -61.26%
50 | COC(=O)[C@H]1CN(S(C)(=O)=O)CCN1S(C)(=O)=O | -6.679%

Row | Compound | Percent Effect
51 | N#Cc1ccc(N2CCCN(c3nccs3)CC2)nc1 | -14.61%
52 | CC(C)OCCC1CCCCN1S(N)(=O)=O (centres undefined) | 5.549%
53 | CN1CCN(c2cc(NC(=O)c3cnccn3)ncn2)CC1 | -2.529%
54 | CCSC1=Nc2c(cnn2-c2ccc(Cl)cc2)C2=NCCCN12 | 119%
55 | Cc1cc(C)nc(N2CCN(C(=O)c3cc(Cl)c[nH]3)CC2)n1 | -2.597%
56 | O=C(C1CCCO1)N1CCc2ncnc(NC3CCC3)c2CC1.O=C(O)C(F)(F)F (centres undefined) | 103.9%
57 | Cc1ccc(-c2nc(CC(=O)NCC3CCCOC3)cs2)o1 (centres undefined) | 16.72%
58 | Cc1ccc(CN2CC3(CCN(C(=O)Cc4ccc(Cl)cc4)C3)C2)o1 | 100.7%
59 | Cc1ccc(-c2nc(CN(C)C3CCS(=O)(=O)C3)cs2)o1 (centres undefined) | -14.87%
60 | COc1ccc2c(c1)CCCN2C(=O)c1cccc(N(C)C)c1 | -8.665%
61 | CCCS(=O)(=O)NC(=O)c1ccc(CC)o1 | -1.389%
62 | Cn1ccc(CN2CCC(Cc3ccccc3)CC2)cc1=O | 141.3%
63 | CC(C)(C)c1n[nH]c(C2CN(C(=O)CCC3CC3)CCO2)n1 (centres undefined) | -7.383%
64 | COCCN(Cc1nccs1)C(=O)c1cc(-c2ccc(C)o2)n[nH]1 | -13.35%
65 | O=C(c1cccnc1)N1CCCC(Cc2nccs2)C1 (centres undefined) | 104.8%
66 | O=C(O)C(F)(F)F.c1coc(COCc2ncn3c2CN(Cc2cccs2)CCC3)c1 | 7.487%
67 | CS(=O)(=O)Cc1ccc(CNC(=O)c2cccnc2O)cc1 | 12.39%
68 | COCC1(NC(=O)Nc2nc(C)ns2)CCCC1 | -4.167%
69 | CC(=O)NCCCSCCOc1cccc(C#N)c1 | -7.407%
70 | O=C(NC1CCCN(c2ccc(OC(F)F)cc2)C1)c1cc[nH]n1 (centres undefined) | 14.46%
71 | O=C(O)C(F)(F)F.c1cnc(N2CC3(CCN(C4CCOCC4)CC3)c3ccccc32)nc1 | 5.791%
72 | Cc1cc2c(=O)n3c(nc2s1)CCN(C(=O)c1ccncc1)CC3 | -15.49%
73 | CC(c1cccc(-c2ncc(C#N)c(N)n2)c1)N(C)C (centres undefined) | 111.9%
74 | CCc1nccn1-c1cncc(C2CCCN2Cc2ccc(F)cc2)n1 (centres undefined) | -3.137%
75 | CC(C)COC1CCN(C(=O)c2cc3ccccc3c(=O)[nH]2)CC1 | -14.3%

Row | Compound | Percent Effect
76 | CCc1nc(CN2CCCC(NCc3nc(C)c(C)o3)C2)no1 (centres undefined) | 135.7%
77 | CCCn1nc2c(cc1=O)CN(CC(=O)N(C)c1nccs1)CC2 | -22.84%
78 | COC(=O)CCC(=O)N1CCc2[nH]nc(-c3ccc4c(c3)OCO4)c2C1 | 6.027%
79 | CCCc1nnc(N2CCN(c3cccc(C)c3C)CC2)o1 | 106.7%
80 | CCN1CCCC(c2c(-c3ccccc3)ncn2CC(N)=O)C1 (centres undefined) | 0.7504%
81 | CC1CCN(c2ncc(C#N)c(N)n2)CC1 | 102.6%
82 | CCN1CCC(CC(=O)NC[C@H]2CCc3ccccc3O2)CC1 | 15.83%
83 | CC(C)c1nc(CN(C)CC2CCN(CCO)CC2)no1 | -11.77%
84 | CN(Cc1cncnc1)[C@@H]1CN(C(=O)c2ccco2)[C@@H]2CCCO[C@H]12.O=C(O)C(F)(F)F | 99.89%
85 | CC(C)c1nc(C2CCCN2Cc2ccncc2Cl)no1 (centres undefined) | 81.18%
86 | O=C(C1CCOC1)N1CCc2ncnc(C3CC3)c2CC1 (centres undefined) | 2.623%
87 | Cc1cc(C(=O)N2CCCN(Cc3nccn3C)CC2)no1 | 89.63%
88 | O=C(C1CC1)N1CCN(C(=O)CSc2ccccn2)[C@H]2CS(=O)(=O)C[C@H]21 | -23.43%
89 | CC(C)Cc1ncc2c(n1)CN(c1nccc(NC(C)C)n1)C2 | -6.813%
90 | CN1CCCC1c1ccnc(-c2ccccc2)n1 (centres undefined) | 129.7%
91 | CCOCC(=O)N1CCCn2c(CN3CCCCC3)nnc2C1 | 101.4%
92 | O=C(c1ccc(Cl)cc1)N1CCCn2nnc(Cn3cccn3)c2C1 | 10.27%
93 | CCCC(=O)N(CCCN1CCOCC1)c1nc2c(C)c(C)ccc2s1.Cl | 4.916%
94 | Cc1ccsc1C(=O)Nc1cc(Br)c(=O)n(C)c1 | -6.468%
95 | COc1ccc(OC)c(C(=O)N2C[C@H]3CC[C@@H]2CN(C)C3)c1 | 19.05%
96 | COc1cc(OC)cc(C(=O)N(C)Cc2nnc3ccccn23)c1 | 132.8%
97 | O=C(NC1CCCCC1)c1ccc(Oc2ccc3nncn3n2)cc1 | 113.3%
98 | Cc1nn(C)c(C)c1C1CCCN1c1ncnc2c1CCC2 (centres undefined) | 10.31%
99 | CCc1cc(NC2CCS(=O)(=O)CC2)nc(N2CCCCC2)n1 | -3.09%
